# Hits are enriched below; roughly 11% of the tested compounds scored in any of these assays.
# Sfp PPTase inh – blocks B. subtilis Sfp PPTase activity. Q9F4F7. Biochemical Sfp PPTase activity, qHTS. Potency, µM, without a hit: largest response in the series, negative = inhibition, hits mostly inhibitors. 310,000 compounds, 3.5% hits;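 note: the enzyme is Sfp with the accession as filed and its product quenches rhodamine fluorescence; potency is the fitted concentration of half-maximal effect; 0% = enzyme reaction without inhibitor and -100% = no enzyme wells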
#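 Buffer: 50 mM Hepes-Na pH 7.6, 10 mM MgCl2, 0.01% Nonidet P-40, 0.01% BSA. Enzyme 15 nM, pre-exposed to compound 15 min; substrates then added and fluorescence change tracked over 30 min.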
# FBPA coupling cs – counter-screen for Giardia aldolase inhibitors: coupling enzyme system; activity change, negative = inhibition, % at 58.2 µM, hits read low; 290,000 compounds, 0.67% hits; coupling enzyme system counterscreen, AmpLite Red fluorescence; AID 2472; in the data active = activity change below about -30%
#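 First, compound is pin-transferred into glyceraldehyde-3-phosphate coupling-enzyme reagent at 57.5 uM final and held 10 min at RT. Next, substrate, coupling system and AmpLite Red are added. After 20 min RT, fluorescence (525/598 nm) is read.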
# G9a inh – inhibitors of human histone lysine methyltransferase G9a; Potency, µM (doses to about 102 µM), for the others: at the top dose activity, negative = inhibition, most hits filed as inhibitors; G9a H3K9 monomethylation, AlphaScreen, 2 h; Q96KQ7; 350,000 compounds, 8.8% hits; note: potency is the fitted concentration of half-maximal effect; nearly all actives have a fitted effect of over 75% in size
# Target sequence (Q96KQ7 913-1193 limits assumed): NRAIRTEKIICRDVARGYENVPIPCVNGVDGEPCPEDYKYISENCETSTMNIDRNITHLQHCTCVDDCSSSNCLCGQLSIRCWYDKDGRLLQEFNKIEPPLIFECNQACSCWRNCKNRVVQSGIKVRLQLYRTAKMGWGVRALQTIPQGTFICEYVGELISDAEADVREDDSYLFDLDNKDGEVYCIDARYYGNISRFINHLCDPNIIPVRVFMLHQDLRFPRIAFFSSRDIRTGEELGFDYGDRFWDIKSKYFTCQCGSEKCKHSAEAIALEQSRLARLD
#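 G9a (20 nM) preincubated 15 min RT with compounds, then 500 nM biotinylated H3K9 peptide and 20 uM SAM added; 2 h RT reaction. Monomethyl-H3K9 product detected by AlphaScreen with anti-H3K9me1 antibody, streptavidin donor and anti-rabbit IgG acceptor beads.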
# Tau fibril ThT – blocks human tau fibril formation measured by thioflavin T. P10636. recombinant tau K18 P301L, heparin-induced fibrillization, ThT fluorescence. 270,000 compounds, 2.1% hits. Potency, µM (titrated, usually from 57.4 µM), without a hit: top-dose activity, negative = inhibition, most hits filed as inhibitors; note: potency is the fitted concentration of half-maximal effect; nearly all actives have a fitted effect of over 55% in size
# Target sequence (P10636 561-689 P618L limits assumed): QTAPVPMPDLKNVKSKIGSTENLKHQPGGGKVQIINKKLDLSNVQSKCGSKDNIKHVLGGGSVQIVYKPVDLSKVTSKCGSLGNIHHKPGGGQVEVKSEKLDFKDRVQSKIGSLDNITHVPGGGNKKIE
#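 Using a mix of unlabeled (15 uM) and Alexa 594-labeled (0.24 uM) tau K18 P301L, heparin-triggered fibrillization over 6 hr at 37 C was scored by ThT fluorescence.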
# Tau fluor cs – counter-screen for tau fibril formation inhibitors. 280,000 compounds, 0.93% hits. tau K18 P301L Alexa594 fluorescence, heparin fibrillization. Potency, µM (top dose mostly 57.7 µM), without a hit: at the highest dose activity change, negative = decrease; note: potency is the fitted concentration of half-maximal effect; nearly all actives have a fitted effect of over 55% in size
#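 Human tau K18 P301L (15 uM unlabeled, 0.24 uM Alexa 594-labeled) in 100 mM sodium acetate pH 7 with 20 uM heparin, 6 hr at 37 C. ThT 30 uM added, 1 hr ambient; Alexa 594 FP and total fluorescence read at 555/632 nm.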
# Tau FP inhib – inhibitors of human tau fibril formation | P10636 | K18 P301L tau heparin fibrillization, Alexa594 FP, 6 h | Potency, µM (titrated, usually from 57.7 µM), inactives show at the top dose activity, negative = inhibition, most hits filed as inhibitors | 280,000 compounds, 0.39% hits | AID 1468; note: potency is the fitted concentration of half-maximal effect; nearly all actives have a fitted effect of over 55% in size
#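 Recombinant K18 P301L […], labeled with Alexa 594 at 0.24 uM over 15 uM unlabeled; heparin inducer 20 uM final; 37 C, 6 hr; FP endpoint.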
# Active calls of the source: *; u = inconclusive; x = no result shown; [ ] = remark or other dose. Unless noted, calls come from the whole dose curve; as a rule, active = well fitted curve in the direction sought with a large enough effect; inconclusive = small, poorly fitted or top-dose-only effect, or another doubt; inactive = no such curve, though single readings can be large; an effect the other way counts as inactive or inconclusive. Unless noted, % is set by controls: 0 for no effect and ±100 for the full control effect.
SMILES,Sfp PPTase inh,FBPA coupling cs,G9a inh,Tau fibril ThT,Tau fluor cs,Tau FP inhib
CNCC(O)Cn1c2c(c3ccccc31)CCCC2 (centres undefined),12.2%,1.8,50.1µM*,-10.8%,-12.6%,8.9%
C=CCN=c1scc(-c2ccc(F)cc2)n1/N=C/c1ccccn1,u,-5.8,22.4µM*,u,-21.5%,-0.1%
COc1cccc(C2C(C#N)=C(N)OC(C(C)(C)C)=C2C#N)c1 (centres undefined),4.6%,-29.2,-12.9%[59 µM],-9.5%,-10.5%,-9.5%
COc1ccc(N2CCN(C(=O)c3cc(S(=O)(=O)N4CCCCCC4)ccc3OC)CC2)cc1,x,x,50.1µM*,x,x,x
CCOC(=O)C1=C(COC(=O)c2cccc(NC(C)=O)c2)NC(=O)NC1C (centres undefined),x,x,-27.8%,x,x,x
C=CCN(CC=C)C(=O)COC(=O)c1ccc(Sc2ncn[nH]2)c([N+](=O)[O-])c1,5.9%,1.2,28.2µM*,-8.4%,-2.2%,u
Cc1cc(C)c2c(=O)n(CC(=O)Nc3ccc(Cl)cc3)sc2n1,3.55µM*,5.8,0.0891µM*,x,-27.0%,u
O=[N+]([O-])c1ccc(N/N=C/c2cn(-c3ccccc3)nc2-c2ccccc2)cc1,15.2%,0.8,-22.0%,7.94µM*,7.94µM*[quencher],7.1%
Cc1ccc(OCCCCn2nnc3sc4c(c3c2=O)CCCC4)cc1,x,x,53.8%[59 µM],u,-18.5%,4.1%
CCOC(=O)c1ccc(Oc2nc(C)nc3c2oc2ccccc23)cc1,x,x,3.7%[59 µM],-8.4%,-2.2%,-8.6%
Cc1cccc(C(=O)N2CCCC(N3CCN(Cc4ccc5c(c4)OCO5)CC3)C2)n1 (centres undefined),7.8%,-2.1,x,x,x,x
CN([C@@H](Cc1ccc(OS(=O)(=O)c2cccc3cnccc23)cc1)C(=O)N1CCN(c2ccccc2)CC1)S(=O)(=O)c1cccc2cnccc12,11.3%,1.5,4.5%[59 µM],u,u,0.9%
Cc1ccc(NS(=O)(=O)Cc2ccccc2)nc1,-23.9%,-9.6,28.2µM*,-7.1%,4.9%,-3.7%
Cc1ccc(OCC(=O)Nc2nnc(SCc3cc(=O)n4cc(C)ccc4n3)s2)cc1,x,x,0.1%[59 µM],-1.8%,-1.5%,-0.1%
O=[N+]([O-])c1cccc2ccc(/C=C/c3ccc(F)cc3)nc12,1.7%,-8.4,12.6µM*,u,u,-13.3%
N=C(N)SCc1cn(-c2ccccc2)nc1-c1ccc(Br)cc1,50.1µM*,-0.4,50.1µM*,u,-27.5%,u
COc1ccc(-c2nnc(SCC(=O)NCCc3ccc(OC)c(OC)c3)nc2-c2ccc(OC)cc2)cc1,x,x,8.91µM*,-13.9%,-19.0%,2.1%
CCCOc1ccc(C(=O)Nc2ccc(NC(=O)c3ccccc3)c(Br)c2)cc1,x,x,-35.0%[59 µM],u,2.7%,-7.1%
C(=N\c1c(-c2ccccc2)nc2n1CCS2)/c1ccccc1,8.8%,5.1,-40.2%[12.7 µM],22.4µM*,u,u
COc1ccc(/C=C2\SC(=S)N(N3C(=O)CCC3=O)C2=O)cc1O,-44.3%,0.0,8.91µM*,u,-21.3%,u
O=C(COC(=O)CCCc1nc2ccccc2s1)Nc1ncc(Cl)cc1Cl,0.3%,4.0,u,u,-11.1%,1.5%
COc1ccccc1NC(=O)CN1C(=O)c2cccc3cccc1c23,x,x,13.9%[59 µM],-3.2%,-12.1%,-8.9%
COc1cccc(Cn2c(=O)n(-c3cc(C)cc(C)c3)c(=O)c3oc4ccccc4c32)c1,x,x,-22.7%[59 µM],0.7%,-0.9%,-3.9%
COc1ccc(N2CCN(C(=O)CCCOc3cc(=O)n(C)c4ccccc34)CC2)cc1,-5.1%,-1.5,79.4µM*,u,-13.2%,2.6%
CN1CCN(c2ccc(NC(=O)COc3cccc4ccccc34)cc2)CC1,-6.0%,1.0,u,x,x,x
SMILES,Sfp PPTase inh,FBPA coupling cs,G9a inh,Tau fibril ThT,Tau fluor cs,Tau FP inhib
COc1cc(C(c2nnnn2C(C)(C)C)N2CCN(c3nc4ccccc4s3)CC2)ccc1O (centres undefined),25.1µM*,0.5,2.24µM*,u,-29.7%,u
CCN(CC)CCN(C(=O)c1ccc(Br)s1)c1nc2cc3c(cc2s1)OCCO3,-21.2%,-0.9,50.1µM*,-4.1%,-9.4%,-9.8%
CC/C(=N/Nc1ccccc1C)c1cnnc(SC)n1,u,-2.0,8.91µM*,3.55µM*,-20.3%,u
C/C(=N\NC(=O)c1cc2ccccc2cc1O)c1cc2ccccc2o1,-1.4%,-0.8,1.1%,3.55µM*,u,5.9%
CSc1nc(NCCCN(C)C)c2c3c(sc2n1)CN(C)CC3,6.9%,-0.4,50.1µM*,x,x,x
CC(=O)c1cc(NC(=O)c2ccc(Cl)cc2)c(=O)oc1/C=C/N(C)C,56.2µM*,-0.2,u,10µM*,-26.5%,u
CCN(CC)CCN(C(=O)C1=COCCO1)c1nc2cc3c(cc2s1)OCO3,3.2%,2.7,0.2%[59 µM],-13.0%,-16.8%,-3.5%
CN(Cc1ccccc1)S(=O)(=O)c1nnc(NC(=O)c2ccccc2Cl)s1,x,x,4.5%[59 µM],-2.7%,4.0%,-5.5%
CS(=O)(=O)NNC(=O)c1sccc1OCc1ncc(C(F)(F)F)cc1Cl,19.8%,1.2,4.7%,8.3%,0.6%,-3.3%
COc1ccc(OCCC(=O)Nc2cc3c(cc2C(=O)O)OCCCO3)cc1,x,x,-31.5%,x,x,x
CC(C)c1ccc(S(=O)(=O)c2nnn3c2nc(N2CCOCC2)c2sccc23)cc1,x,x,12.0%[59 µM],-3.0%,-22.2%,-2.1%
CC1CCCCC1NC(=O)COc1ccccc1C#N (centres undefined),x,x,12.7%[2.33 µM],x,x,x
CC(C)(C)Nc1oc(-c2ccccc2)nc1-c1ccccc1F,-1.6%,2.0,x,-12.5%,-24.5%,u
CCCC1(C(=O)OCC)NC(c2ccc(N(C)C)cc2)C2C(=O)N(c3ccc(OCC)cc3)C(=O)C21 (centres undefined),13.8%,-0.8,50.1µM*,-9.0%,-19.0%,-12.3%
Nc1ccc2oc3ccc(N)cc3c(=O)c2c1,7.5%,-19.4,u,14.1µM*,-20.4%,3.7%
O=[N+]([O-])c1ccc(-c2nc(Nc3ccc(O)cc3)c3ccccc3n2)cc1,8.7%,1.7,u,x,x,x
O=C(NCCCN1CCOCC1)C(=O)N/N=C/c1cccc2ccccc12,12.6%,-0.3,-0.8%,u,-8.7%,1.4%
O=C(CSc1cccc[n+]1[O-])N1CCc2ccccc21,10.5%,-3.6,56.2µM*,-13.0%,-18.7%,-6.1%
Cn1c2ccccc2c(=O)c2c(=O)n(Cc3ccco3)c(-c3ccc(Cl)cc3Cl)nc21,8.91µM*,6.1,-26.7%,u,-0.9%,-6.1%
Cc1csc2nc(CN3CCN(CC(=O)N(C)C)CC3)cc(=O)n12,15.6%,-1.9,44.7µM*,x,x,x
CCc1ccc(C(=O)NNc2ccc(F)cc2F)cc1,7.4%,4.7,-124.3%[59 µM],5.2%,9.1%,2.1%
Cc1ccc2c(c1)-c1c(cnc3cc(-c4ccc(Cl)cc4)nn13)CO2,x,x,0.2%[59 µM],u,-23.2%,u
CCCCN1C(=O)c2[nH]nc(-c3ccccc3O)c2C1c1cc(Br)c(O)c(OC)c1 (centres undefined),x,x,u,-14.7%,u,-12.0%

# Screens: PubChem, National Center for Advancing Translational Sciences (NCATS)
